High-throughput results from PubChem.
A selection: hits, their analogues and other compounds. The true share with any hit is near 3.2%.
TR SRC2 fluor cs – Texas Red fluorescence interference in TRb-SRC2 counter-screen. TRb/SRC2 Texas Red total fluorescence interference. AID 1479. 0.29% of 280,000 active. Potency, µM (doses to about 106 µM); active = well fitted curve in either direction with a large enough effect; inconclusive = small, poorly fitted or top-dose-only effect
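Human TRβ ligand-binding domain (0.6 uM) and Texas Red SRC2 peptide (20 nM) in Tris buffer with 1 uM T3 and 5% DMSO were incubated with pinned compound for 5 hr at ambient temperature. Total fluorescence was computed as S + 2P (555/632 nm).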
Tau fluor cs – counter-screen for tau fibril formation inhibitors. tau K18 P301L Alexa594 fluorescence, heparin fibrillization. Potency, µM (series often up to 57.7 µM). 0.93% of 280,000 active. AID 1463; note: nearly all actives have a fitted effect of over 55% in size
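Human K18 P301L tau (15 uM unlabeled plus 0.24 uM Alexa 594-labeled, final) in 100 mM sodium acetate pH 7 was mixed with compound and 20 uM heparin and incubated 6 hr at 37 C.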
Tau FP inhib – inhibitors of human tau fibril formation; 0.39% of 280,000 active; P10636; K18 P301L tau heparin fibrillization, Alexa594 FP, 6 h; AID 1468; Potency, µM (doses to about 57.7 µM), most hits filed as inhibitors; note: nearly all actives have a fitted effect of over 55% in size
Target sequence (P10636 561-689 P618L limits assumed): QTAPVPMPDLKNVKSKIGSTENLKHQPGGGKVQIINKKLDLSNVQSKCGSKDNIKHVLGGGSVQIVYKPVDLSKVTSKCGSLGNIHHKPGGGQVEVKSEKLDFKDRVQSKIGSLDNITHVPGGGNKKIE
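Quantitative HTS format: compounds meet 15 uM recombinant K18 P301L tau and Alexa 594-tau tracer in 100 mM sodium acetate pH 7; 20 uM heparin triggers fibrillization at 37 C over 6 hr; FP gives the signal.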
Tau fibril ThT – tau fibrillization inhibition (ThT binding); Potency, µM (series often up to 57.4 µM), actives largely listed as inhibitors; recombinant tau K18 P301L (four-repeat tau fragment), heparin-induced fibrillization, ThT fluorescence; AID 1460; 2.1% of 270,000 active; note: nearly all actives have a fitted effect of over 55% in size
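Heparin-induced fibrillization of the P301L-mutant K18 repeat-domain fragment of human tau was followed by ThT binding in quantitative high-throughput format.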
TRb-SRC2 inh – disrupts binding of human TR beta to SRC2 | P10828 | TRbeta-SRC2 peptide binding, fluorescence polarization; receptor liganded with 1 µM T3 | Potency, µM (titrated, usually from 106 µM), actives largely listed as inhibitors | 0.065% of 280,000 active | AID 1469; note: nearly all actives have a fitted effect of over 50% in size
Target sequence (P10828 whole entry, looked up): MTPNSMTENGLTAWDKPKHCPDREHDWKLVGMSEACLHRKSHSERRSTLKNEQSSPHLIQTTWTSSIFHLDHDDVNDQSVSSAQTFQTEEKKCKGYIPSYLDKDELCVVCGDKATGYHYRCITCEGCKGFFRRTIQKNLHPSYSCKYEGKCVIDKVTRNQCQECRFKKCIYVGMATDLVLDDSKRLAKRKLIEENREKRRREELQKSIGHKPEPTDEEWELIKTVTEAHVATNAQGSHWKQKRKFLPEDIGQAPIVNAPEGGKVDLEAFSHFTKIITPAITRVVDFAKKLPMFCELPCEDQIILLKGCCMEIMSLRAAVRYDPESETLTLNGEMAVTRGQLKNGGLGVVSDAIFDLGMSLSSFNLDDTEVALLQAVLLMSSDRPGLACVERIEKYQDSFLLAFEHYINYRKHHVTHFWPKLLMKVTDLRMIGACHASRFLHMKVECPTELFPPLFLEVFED
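Fluorescence polarization of 20 nM Texas Red SRC2 peptide with 0.6 uM human TRb ligand-binding domain, in Tris buffer with 1uM T3 and 5% DMSO. Incubated 5 hr ambient; normalized to unbound and bound controls.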
GoLoco inh red – inhibitors of human Gai1-RGS12 GoLoco interaction (red fluorophore). Gai1:RGS12 GoLoco peptide FP, rhodamine, 10 min. Potency, µM (titrated, usually from 61.6 µM), most hits filed as inhibitors. AID 880. 0.44% of 230,000 active. P63096; active = well fitted inhibition curve with a large enough effect, not every such curve was filed as active; inactive = no such curve, though single readings can be large or run the other way; note: nearly all actives have a fitted effect of over 30% in size
A number is an active result; - = inactive; ? = inconclusive; . = no result given; [ ] = remark or other dose. Unless noted, calls come from the whole dose curve; as a rule, active = well fitted curve in the direction sought with a large enough effect; inconclusive = small, poorly fitted or top-dose-only effect, or another doubt; inactive = no such curve, though single readings can be large; an effect the other way counts as inactive or inconclusive.

SMILES	TR SRC2 fluor cs	Tau fluor cs	Tau FP inhib	Tau fibril ThT	TRb-SRC2 inh	GoLoco inh red
Cc1cnc(C(=O)Nc2ccc(N3CCN(C(=O)OC(C)(C)C)CC3)cc2)cn1	-	-	-	1.78µM	-	-
Cc1cccc(OCC(=O)Nc2ccc3nc(Nc4cccc(C(F)(F)F)c4)cc(C)c3c2)c1	?	?	-	-	-	.
O=[N+]([O-])c1cc(Cl)ccc1NCCNS(=O)(=O)c1ccccc1	-	?	-	12.6µM	-	-
Cc1ccccc1C(=N)c1ccccc1Cc1cccc2ccccc12	.	.	.	.	.	-[14.2 µM]
CCOc1ccc(NC(=O)Cn2cc(C(=O)c3ccc(C)c(C)c3)c(=O)c3cc(F)ccc32)cc1	-	-	-	-	-	.
N#C/C(=C\c1ccc([N+](=O)[O-])o1)c1nc2ccccc2[nH]1	-	11µM[quencher]	?	7.1µM	-	-
CC(C)C(=O)SCCCCCCC(=O)Nc1nc(-c2ccccc2)cs1	-	.	.	.	-	.
CCNc1nc(NC(C)CC)nc(OC)n1 (configuration not stated)	-	.	.	.	-	.
COc1cc(NCCCC(C)N)c2ncccc2c1 (configuration not stated)	44.7µM[fluorescent]	?	?	25.1µM	28.2µM	28.2µM
COc1cc(NS(=O)(=O)c2ccc3c(c2)CCN3S(C)(=O)=O)cc(OC)c1	-	-	-	-	-	.
N#C/C(=C/c1ccc(N2CCCCC2)o1)c1cccc(F)c1	-	?	?	13µM	-	-
CCOC(=O)/C(C#N)=C1\C(=O)N(Cc2ccccc2)c2ccccc21	-	?	?	35µM	-	-
O=C(N/N=C/c1ccc(O)cc1)c1[nH]c2ccc(Br)cc2c1-c1ccccc1	-	12.6µM[quencher]	?	-	-	-
FC(F)(F)c1ccc2c(c1)N1CCCC1CN2 (configuration not stated)	-	?	-	18µM	-	-
CC(C)C(C(=O)O)N1C(=O)/C(=C/c2ccc(Br)cc2)SC1=S (configuration not stated)	-	.	.	.	-	.
Cc1c(Cl)cccc1NS(=O)(=O)c1ccc2c(c1)C1C=CCC1C(c1ccc(C(=O)O)cc1)N2 (configuration not stated)	-	?	?	25µM	-	-
Cc1nn(-c2ccc(N3CCCC3)nn2)c(C)c1CCC(=O)NCc1ccc(OC(C)C)cc1	-	-	-	-	-	.
O=C(Nc1ccc(-c2csc(Nc3cccc(C(F)(F)F)c3)n2)cc1)c1ccccc1	-	10µM[quencher]	-	?	-	-
Cc1ccccc1OCC(=O)Nc1ccc(S(=O)(=O)Nc2ncccn2)cc1	10000µM[quencher]	-	-	-	-	.
COc1ccc(Cl)cc1NC(=O)CSc1nnc2[nH]c(=O)cc(-c3ccccc3)n12	-	-	-	?	-	.
COc1cc(/C=C(/C#N)c2nc3ccccc3[nH]2)ccc1Oc1ncccc1[N+](=O)[O-]	-	?	-	?	-	-
C(=N\Nc1nc2ccccc2[nH]1)/c1c[nH]c2ccccc12	-	16µM[quencher]	-	13µM	-	-
CC1CCN(Cc2c(O)ccc3c(=O)c(Oc4ccccc4Cl)c(C(F)(F)F)oc23)CC1	-	-	-	-	-	.
O=C(Cn1cc(/C=N/NC(=O)c2cccc3ccccc23)c2ccccc21)Nc1ccc(F)cc1	-	?	-	-	-	-
O=C1/C(=C\c2ccc(O)cc2)SC(=S)N1/N=C/c1ccc(O)cc1	-	?	-	5.01µM	-	-
SMILES	TR SRC2 fluor cs	Tau fluor cs	Tau FP inhib	Tau fibril ThT	TRb-SRC2 inh	GoLoco inh red
O=C(CCCn1c(=O)c2cccn2c2ccc(F)cc21)NCc1ccc(Cl)cc1	-	-	?	-	-	.
Cc1ccc2c(c1)C=CC(C)(C)S2=O (configuration not stated)	-	-	-	-	-	-
O=C(Nc1cc(Oc2ccc(Cl)cc2)cc([N+](=O)[O-])c1)c1ccco1	-	7.1µM[quencher]	-	-	-	-
Cc1ccc(Nc2cc(C)nc(-c3ccccc3O)n2)cc1	-	8.9µM[quencher]	?	?	-	-
CCN(CC)c1ccc(/C=C2\SC(=O)N(C(C)C)C2=O)o1	-	?	-	25µM	-	-
COCCCNC(=O)c1c(-c2ccccc2)c(-c2ccccc2)nn(C)c1=O	-	-	-	-	-	.
COc1ccc(O)cc1	-	.	.	.	-	-
O=C1NC(=O)c2cc(Nc3ccccc3)c(Nc3ccccc3)cc21	-	14µM[quencher]	-	14µM	-	-
O=C(Nc1ccc(Cl)c(Cl)c1)Nc1ccc(N2CCCC2)c(S(=O)(=O)Nc2ccccc2Cl)c1	-	4µM[quencher]	-	?	-	-
NS(=O)(=O)c1ccc(Sc2nc3ccccc3s2)c([N+](=O)[O-])c1	-	?	-	.	-	-
CCOC(=O)c1cc2n(c1/N=C/N(C)C)-c1ccccc1C2=O	-	?	25µM	25µM	-	25µM
O=C1S/C(=C\c2ccc(N3CCOCC3)o2)C(=O)N1c1ccccc1	-	-	?	11µM	-	-
Cn1cccc1/C=C1\SC(=S)N(CC(=O)O)C1=O	-	-	-	11.2µM	-	-
O=C(CN1C(=O)C2(SCC(=O)N2c2ccc(Cl)cc2)c2ccccc21)NCCc1ccccc1 (configuration not stated)	-	-	-	-	-	.
COc1ccc(-c2ccccc2C2NC(C(=O)O)CCC2C)cc1 (configuration not stated)	-[11.2 µM]	-[11.6 µM]	-[11.6 µM]	-[11.5 µM]	-[11.2 µM]	.
Cc1ccc(NC(=O)Cn2nnc(C(=O)NCCc3ccccc3)c2N)cc1	-	-	-	-	-	.
COC(=O)C1=C(C)N(Cc2cccnc2)C(=O)/C1=C\c1sccc1C	-	-	-	14.1µM	-	-
O=C[C@@H]1CCCN1C(=O)[C@@H]1CCCN1C(=O)OCc1ccccc1	-	-	22µM	18µM	-	-
COc1ccc2c(c1)N(CC[C@H]1CCCCN1C)c1ccccc1S2	.	.	.	.	.	-[14.2 µM]
Cc1cc(Nc2ccc(F)c(F)c2)nc(-c2ccccc2O)n1	-	-	?	-	-	-
CN(C)S(=O)(=O)c1cccc(NC(=S)Nc2cc(Cl)cc(Cl)c2)c1	-	?	25µM	-	-	-
CC(=O)Nc1ccc(S(=O)(=O)NCc2ccc3c(c2)cc(C)n3C)cc1	?	?	-	?	-	-
CCOc1ccc(C2c3[nH]c4ccccc4c3CCN2C(=O)CSc2ccccc2)cc1 (configuration not stated)	2.8µM[quencher]	-	-	-	-	.
Cc1ccc(NC(=O)c2sc3nc(-c4cccs4)ccc3c2N)cc1F	-	?	-	?	-	.
Cc1ccc(-c2nc3ncccn3c2Nc2ccc3c(c2)OCCO3)cc1	-	?	-	?	-	-
Fc1ccc(N2CCN(c3ncnc4c3nc3n4CCCC3)CC2)cc1	-	-	-	-	-	.
CCCCCCCC#Cc1ccccc1/C=N/S(=O)C(C)(C)C (configuration not stated)	-[11.2 µM]	-[11.6 µM]	-[11.6 µM]	-[11.5 µM]	-[11.2 µM]	.
CC(C)(C)[C@H](O)[C@H](Cc1ccc(Cl)cc1)n1cncn1	-	.	.	.	-	.
Cc1ccc(CSc2nnc3c(n2)OC2(Nc4ccccc4-3)C(=O)Nc3ccc(F)cc32)cc1 (configuration not stated)	-	?	?	28.2µM	-	-
Cc1ccc(C)c(CSC2=NC(C)(C)Nc3ccccc32)c1	-	11µM[quencher]	-	?	-	.
